Laboratory results taken from paper PMC6212790, “How bacterial xenogeneic silencer rok distinguishes foreign from self DNA in its resident genome”.
The full ranking holds about 33,000 sequences; the median of “e-score” is about -0.038, and the highest 2% start at about 0.33. Shown is part of a subset that was picked to be rich in the highest values.

What follows are sequences tested against T1, GST-Rok-C97-191 (Bacillus subtilis subsp. subtilis str. …, UniProt O34857 97-191) (assay: protein binding microarray; Rok is a gene silencer of Bacillus subtilis; high values mean tight binding). Settings: protein: recombinant; tags: GST (pTH5325, pDEST15-Magic modified); dsDNA, one strand shown.
T1 sequence: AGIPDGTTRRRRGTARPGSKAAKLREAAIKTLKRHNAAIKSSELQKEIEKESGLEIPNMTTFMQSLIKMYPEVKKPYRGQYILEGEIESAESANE
In short: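 Every oligonucleotide joins a 25-mer constant primer to a 35-mer variable part drawn from a de Bruijn sequence of order 10, so each non-palindromic 8-mer appears at least 32 times and each palindromic 8-mer 16 times. The preference for every 8-mer is reported as a unitless, rank-based enrichment score (E-score). This score spans 0.5 for the most favored 8-mer to −0.5 for the most disfavored.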

Sequence	binding signal
GAATAGCC	-0.126 E-score
ATGGTAGG	0.278 E-score
CTAGTATC	0.111 E-score
GTAATACA	0.258 E-score
TTAACTAA	0.235 E-score
ATACTGTG	-0.082 E-score
AATTATAA	0.274 E-score
CATCAGAC	-0.171 E-score
ATCGCCGC	-0.0266 E-score
ATATTCTA	0.408 E-score
CTACTACC	0.363 E-score
GAGAGCTC	-0.123 E-score
GTAAAATA	0.306 E-score
ATCGTTTG	-0.0549 E-score
AGCGTTCC	-0.026 E-score
TATAACGA	0.336 E-score
ACACTAGT	0.257 E-score
CACTTATA	0.281 E-score
AGCCTTAT	-0.11 E-score
CAGAAATA	0.254 E-score
GAACGTTA	0.178 E-score
GATTTATA	0.304 E-score

Sequence	binding signal
AAGAAAGA	0.0949 E-score
AGCTAGAA	0.322 E-score
GATCCGAC	-0.0267 E-score
ACGACTTC	0.0725 E-score
GAGCTTGA	-0.0815 E-score
CCGACAAC	-0.076 E-score
AAGTACTG	0.145 E-score
TATAAATA	0.381 E-score
AAATAGTC	0.049 E-score
CGTCAACC	-0.182 E-score
CAGTGGTA	0.232 E-score
CTAGAAAA	0.312 E-score
ATGTACAT	0.377 E-score
ACGTACGG	0.0152 E-score
CCAGCGTC	-0.163 E-score
ACTAGCAT	0.142 E-score
ATAAAGGC	0.052 E-score
TGTAGTAA	0.286 E-score
TTAGCTAA	0.263 E-score
GTACTTAA	0.314 E-score
ATACCACG	0.0833 E-score
CTTATTTC	0.221 E-score

Sequence	binding signal
ACTATATA	0.437 E-score
CCTTCTGC	-0.174 E-score
AATTTACG	0.338 E-score
ATATGTTC	0.238 E-score
CCTACCAG	0.0329 E-score
AAAAGATA	0.137 E-score
CTATTTAC	0.349 E-score
ATTTTCCA	0.105 E-score
AATCAATA	0.227 E-score
TACGCAGA	-0.138 E-score
CAGGCGAC	-0.00727 E-score
AACTAGTC	0.0892 E-score
AAGTACTT	0.325 E-score
GTTAGCGA	0.0595 E-score
CGGTAAGA	-0.0738 E-score
ACAGTAGA	0.364 E-score
ACCTTCGG	-0.173 E-score
AGTAGCTA	0.37 E-score
GACTACAC	-0.000838 E-score
GCCGCGCA	-0.14 E-score
CTAATTTC	0.272 E-score
CCCTACTA	0.124 E-score

Sequence	binding signal
CTAACTAG	0.268 E-score
CAAACTAA	0.374 E-score
GGTACAAA	0.216 E-score
ACTTATAA	0.338 E-score
TAGTTTCA	0.361 E-score
AATACTAC	0.383 E-score
AATTCGAT	0.215 E-score
CGGTCCAG	-0.196 E-score
AGGTAATA	0.328 E-score
GTATTTTA	0.376 E-score
CAGAACTA	0.309 E-score
CATACTAC	0.284 E-score
GGTAAAGA	0.177 E-score
AGATTGTG	0.09 E-score
GATTCTGC	0.0425 E-score
CATGGAAA	0.0212 E-score
CTGTATAA	0.215 E-score
AGTAAAAT	0.329 E-score
CGTGTAGC	-0.0895 E-score
ACGTGAGC	-0.0668 E-score
CAAGTACA	0.151 E-score
TCCATTCA	-0.131 E-score

Sequence	binding signal
ATACCTAC	0.333 E-score
ACATCAAA	0.02 E-score
AGTTTCTC	0.244 E-score
ACATGCTA	0.33 E-score
AGAGAATG	0.0921 E-score
CATTGCTA	0.118 E-score
CAGTAGAG	0.0442 E-score
ATAAACTC	0.173 E-score
CATAGCTC	0.00142 E-score
CTAGTTTC	0.422 E-score
ATAGTAAG	0.278 E-score
AACCGCGA	-0.00712 E-score
GGAACTAC	0.254 E-score
GCAAACAA	-0.173 E-score
ATTTCTAC	0.353 E-score
GACAAGGC	-0.188 E-score
GGATAGTA	0.142 E-score
GATTACCA	0.14 E-score
CAGCTGCA	-0.0452 E-score
ATTCTAGC	0.249 E-score
ACTACAAG	0.137 E-score
AATAGATG	0.267 E-score
